Screening results (PubChem BioAssay)
Dicer processing – inhibitors of human Dicer processing of pre-microRNA | cat-ELCCA pre-miR-21 Dicer processing, chemiluminescence; stronger effect = higher value | 6% of 47,000 active | AID 1347074 | z-score at 25 µM; in the data active = z-score above about 3, passing the limit was not always enough;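 note: plate controls were vehicle for no effect and no enzyme for full effect; higher signal means more uncleaved substrate so more Dicer inhibition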
Starred values were filed as active, the others as inactive. The full list was thinned out, with hits kept by preference.

CC(C)NC(=O)CSc1nccc(-c2cccs2)n1 was read as Dicer processing 0.49.
For Cc1cccc(NC(c2cccnc2)c2ccc3cccnc3c2O)c1 (configuration not stated) the results were Dicer processing -0.49.
For COCCOC(=O)C1=C(C)N=C2SCCC(=O)N2C1c1ccc(OC(C)=O)cc1 (configuration not stated) the results were Dicer processing -0.02.
For Cn1cc([N+](=O)[O-])c(C(=O)Nc2cccc(Br)c2)n1 the results were Dicer processing 1.5.
S=C(N/N=C/c1cccc2ccccc12)Nc1c(Cl)cccc1Cl was read as Dicer processing 0.63.
For Fc1c(F)c(Oc2ccccc2)c(F)c(F)c1Oc1ccccc1 the results were Dicer processing 0.05.
For Cc1nc(-c2coc3c(C)c(O)c(CN(C)C)cc3c2=O)cs1 the results were Dicer processing -0.18.
`CCC(C)N1C(=O)N(C)C2NC(=O)NC21` (configuration not stated) gave Dicer processing 1.9.
`c1ccc(-c2nc(Nc3ccc4c(c3)OCCO4)c3ccccc3n2)cc1` gave Dicer processing 5.4*.
`Cc1csc2sc(-c3ccnc(SCC(=O)Nc4ccc(Cl)cc4Cl)n3)c(C)c12` gave Dicer processing -0.26.
`Brc1ccc(C2Nc3cccc4cccc(c34)N2)cc1` gave Dicer processing 5*.
Screening COc1ccc(-c2nnc3c4ccccc4c(C)nn23)cc1S(=O)(=O)N1CCCC1 returned Dicer processing 5.5*.
For Cc1noc(C)c1NC(=O)NC1CCCCNC1=O (configuration not stated) the results were Dicer processing -1.5.
`Cc1ccc(S(=O)(=O)N2CN3CN(C2)CN(S(=O)(=O)c2ccc(C)cc2)C3)cc1` gave Dicer processing -1.4.
`S=C(Nc1ccc2c(c1)CCC2)N1CCSCC1` gave Dicer processing -0.98.
For COc1cc(C2Nc3ccc(C(=O)c4ccccc4)cc3NC3=C2C(=O)CCC3)ccc1OC(C)=O (configuration not stated) the results were Dicer processing -0.22.
Cn1c(=O)[nH]c(=O)c2c1nc(NCCc1ccccc1)n2CCO was read as Dicer processing 0.28.
c1ccc(C2CCCC(c3ccccc3)S2)cc1 (configuration not stated) was read as Dicer processing 4.8*.
CCOC(=O)C1=C(C)Nc2ncnn2C1c1ccc(OC)c(O)c1 (configuration not stated) was read as Dicer processing -0.15.
`COCCOC(=O)c1c(C)oc2ccc(OC)cc12` gave Dicer processing 2.9.
`COc1ccc(NC(=O)Nc2nnc(C3CC3)s2)cc1OC1CCCC1` gave Dicer processing 6.5*.
Screening Cc1cc(C)nc(SCC(=O)c2ccc(O)cc2O)n1 returned Dicer processing 0.35.
Screening Cc1ccc(C2C(C(=O)c3cccs3)=C(O)C(=O)N2CCCn2ccnc2)cc1 (configuration not stated) returned Dicer processing 3.3*.
For O=C(Nc1ccc([N+](=O)[O-])cc1)Nc1csc(Cc2ccsc2)n1 the results were Dicer processing 1.9.
Screening COC(=O)CC/C(=N\NS(=O)(=O)c1ccc(C)cc1)c1ccn(S(=O)(=O)c2ccccc2)c1 returned Dicer processing -2.6.
For S=C(Nc1ccccc1)N1c2ccccc2Sc2ccccc21 the results were Dicer processing 0.44.
Screening CC(C)CCC(C(N)=O)C1=NC(C)(C)Cc2ccccc21 (configuration not stated) returned Dicer processing -0.38.
COC(=O)C1=C(C)N(c2cc(C)cc(C)c2)C(=O)C1 was read as Dicer processing 3.6*.
O=C1CC(Cc2ccccc2)C(=O)N1c1cccc(Cl)c1 (configuration not stated) was read as Dicer processing 1.8.
`Cc1ccc(Nc2nc(-c3ccc(O)c(O)c3)cs2)nc1` gave Dicer processing 2.1.
Screening CC1=C(C(=O)OC(C)C)C(c2ccccc2Cl)C2=C(CC(c3ccccc3)CC2=O)N1 (configuration not stated) returned Dicer processing 3.
CCOC(=O)/C(C#N)=C/Nc1cc(C)on1 was read as Dicer processing -1.1.
Screening COc1ccc(-c2[nH]c(SC)nc(=S)c2C#N)cc1 returned Dicer processing -2.
`NS(=O)(=O)c1ccccc1Sc1ccccc1C(=O)O` gave Dicer processing 0.
`Cc1ccc(=O)n(Cc2ccc([N+](=O)[O-])cc2)n1` gave Dicer processing -0.67.
CC(C)c1ccc(OCC(O)Cn2c[n+](C)c3ccccc32)cc1 (configuration not stated) was read as Dicer processing -0.56.
C=CCN1C(=O)/C(=C\c2ccccc2Cl)N=C1c1ccccc1 was read as Dicer processing -0.82.
CSc1ccccc1NC(=O)Cn1c(=O)sc2ccccc21 was read as Dicer processing 0.36.
Screening CC(C)(C)c1ccc(CSCCNC2=CC(=O)CC(c3ccc4c(c3)OCO4)C2)cc1 (configuration not stated) returned Dicer processing 0.73.
`CC(=O)Oc1ccc2oc(=O)sc2c1` gave Dicer processing -1.2.
